From PubChem BioAssay AID1645857 (Buhrlage Lab, Dana-Farber Cancer Institute and Novartis …, 2021)
About 1,400 (3%) of roughly 47,000 compounds were called active. No stated cut-off is given here; in the data, active means inhibition above about 30%; inactive means the rest. Many of the other results were omitted from the sample, so actives are more common in it than they were.

target: Ubiquitin carboxyl-terminal hydrolase 28 (Homo sapiens) (UniProt Q96RU2); assay: blocks human USP28 ubiquitin-rhodamine cleavage (AID 1645857); settings: purified USP28, Ub-rhodamine cleavage fluorescence, 30 min; at 25 µM; stronger effect = higher value
Sequence (Q96RU2 whole entry, looked up): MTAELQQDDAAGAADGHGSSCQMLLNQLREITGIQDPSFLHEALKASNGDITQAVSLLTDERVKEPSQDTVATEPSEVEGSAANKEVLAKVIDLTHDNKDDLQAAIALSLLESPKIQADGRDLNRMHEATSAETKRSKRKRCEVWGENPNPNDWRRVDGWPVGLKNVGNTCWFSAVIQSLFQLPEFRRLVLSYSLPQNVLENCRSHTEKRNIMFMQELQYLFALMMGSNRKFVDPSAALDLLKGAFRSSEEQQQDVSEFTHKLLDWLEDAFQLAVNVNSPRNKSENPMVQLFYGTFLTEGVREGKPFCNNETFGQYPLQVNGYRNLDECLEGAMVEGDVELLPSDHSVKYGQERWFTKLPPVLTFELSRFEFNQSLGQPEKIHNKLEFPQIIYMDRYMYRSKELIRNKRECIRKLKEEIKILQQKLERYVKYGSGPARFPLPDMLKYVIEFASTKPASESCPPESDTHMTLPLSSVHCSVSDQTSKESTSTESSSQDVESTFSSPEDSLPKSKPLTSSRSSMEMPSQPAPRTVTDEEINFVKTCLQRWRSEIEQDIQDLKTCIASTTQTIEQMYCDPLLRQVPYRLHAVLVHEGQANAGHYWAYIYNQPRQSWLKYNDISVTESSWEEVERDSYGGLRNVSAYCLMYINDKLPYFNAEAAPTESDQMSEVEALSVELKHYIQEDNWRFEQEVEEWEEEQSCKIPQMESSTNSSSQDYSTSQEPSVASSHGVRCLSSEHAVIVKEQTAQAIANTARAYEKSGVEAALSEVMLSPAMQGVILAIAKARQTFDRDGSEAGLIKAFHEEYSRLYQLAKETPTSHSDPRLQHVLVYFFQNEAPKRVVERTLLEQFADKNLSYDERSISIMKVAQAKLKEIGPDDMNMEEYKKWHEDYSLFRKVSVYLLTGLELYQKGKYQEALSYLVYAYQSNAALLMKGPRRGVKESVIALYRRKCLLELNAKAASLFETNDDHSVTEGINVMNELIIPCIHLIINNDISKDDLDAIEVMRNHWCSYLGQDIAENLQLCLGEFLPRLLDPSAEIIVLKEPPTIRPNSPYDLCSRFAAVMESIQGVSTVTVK

Row | Structure (SMILES) | inhibition
1 | CC1CCN(S(=O)(=O)N2CCCC(C(=O)NC3CCN(Cc4ccccc4)CC3)C2)CC1 (stereo unspecified) | -8.49% (inactive)
2 | CCCCCCSc1ncnc2c1sc1nc(-c3ccccc3)c3c(c12)CC(C)(C)OC3 | -0.572% (inactive)
3 | Cn1c(N2CCN(C(=O)c3cccc(Cl)c3)CC2)cc(=O)n(C)c1=O | -5.96% (inactive)
4 | COc1ccc(NS(=O)(=O)c2cc(NC(=O)/C=C/c3cccc(OC)c3)ccc2OC)cc1 | 19.1% (inactive)
5 | Cc1ccc(NC(=O)C2CCN(S(=O)(=O)c3cnc[nH]3)CC2)cc1Cl | 39% (active)
6 | C=C1Nc2ccccc2C(=O)N1c1cccc(NC(=O)Cc2ccc(F)cc2)c1 | 2.69% (inactive)
7 | COc1cccc(C(=O)N2CCCC2c2nc(-c3ccccc3)no2)c1 (stereo unspecified) | 1.43% (inactive)
8 | Cc1ccc(CCNCc2c(C(=O)O)n(C)c3ccccc23)cc1 | -5.83% (inactive)
9 | Cn1ccc(C(=O)NCc2cnc(C3CCCCO3)nc2)n1 (stereo unspecified) | 6.1% (inactive)
10 | CC(C)(C)C(=O)Nc1ccc(C(=O)Nc2ccc(O)cc2C(=O)O)cc1 | 13.9% (inactive)
11 | COc1ccc2[nH]c3c(NCCCN4CCOCC4)ncnc3c2c1 | -8.4% (inactive)
12 | CCCC(=O)Nc1nc2ccc(CCC(=O)NCc3ccc(F)cc3)cc2s1 | -4.54% (inactive)
13 | CN(C)C(=O)CN1CCC2(CC1)CN(Cc1ccccn1)C(=O)CO2 | 8.76% (inactive)
14 | CCOc1ccccc1NC(=O)Nc1cc(-c2nc3ccccc3o2)ccc1OC | 30.8% (active)
15 | Brc1ccc2[nH]c3c(NCCCN4CCOCC4)ncnc3c2c1 | -18.8% (inactive)
16 | COc1ccc(CCNC(=O)CCCn2c(=O)c3ccccc3n(CC(=O)OCc3ccccc3)c2=O)cc1OC | 26.2% (inactive)
17 | O=C(NCCc1ccccc1)c1ccc2c(=O)nc3c(-c4ccccc4F)n[nH]n3c2c1 | -8.97% (inactive)
18 | Cc1cc(-c2nnc(SCC(=O)Nc3ccc(Br)c(C)c3)n2N)n[nH]1 | 38.4% (active)
19 | COc1ccccc1NC(=O)CCC(=O)N1CCSc2ccccc21 | -4.12% (inactive)
20 | O=C(c1ccc[nH]1)N1CCCn2c(nc(Cn3ccnc3)cc2=O)C1 | 12.3% (inactive)
21 | COc1ccc(Oc2nc(C)c(-c3ccccc3)cc2C#N)cc1 | 13.9% (inactive)
22 | Cn1cc(-c2nc(C(=O)Nc3ccc(F)cc3)cs2)c2cccnc21 | 21.1% (inactive)
23 | CCCCOc1ccc(C(=O)Nc2ccc3c(c2)CCC(=O)N3CCC)cc1 | 84.6% (active)

Row | Structure (SMILES) | inhibition
24 | COCCn1ccc(-c2cc(C(=O)N3CCCN(C)CC3)c3ccccn23)n1 | -61% (inactive)
25 | O=C(NC1CCCC1)c1ccccc1N1C(=O)[C@@H]2Cc3c([nH]c4ccccc34)C(c3ccc(F)cc3)N2C1=O (stereo partly specified) | -2.2% (inactive)
26 | O=C(CCN1C(=O)c2cccnc2Sc2ccccc21)Nc1cc(F)ccc1F | 11% (inactive)
27 | Cc1ccc(Cn2c(C(=O)O)c(CNC(C)CCc3ccccc3)c3ccccc32)cc1 (stereo unspecified) | 32.3% (active)
28 | O=C(NCCc1ccccc1)c1ccc2c(=O)n(Cc3ccco3)c(=O)n(Cc3cccc([N+](=O)[O-])c3)c2c1 | 73.4% (active)
29 | Cc1c(C(=O)NC2CCCCC2)oc2ccccc12 | 3.81% (inactive)
30 | CC(C)NC(=O)c1nc(Cn2c(C(F)F)nc3ccccc32)no1 | 5.94% (inactive)
31 | Cc1cccc(NC(=O)Nc2ccc3c(c2)N(S(=O)(=O)c2ccccc2)CC3)c1C | -0.657% (inactive)
32 | COc1cc(-c2nnc(SCC(=O)Nc3ccc(Br)cc3)n2CCc2ccccc2)cc(OC)c1OC | -5.36% (inactive)
33 | C=C1CCC2[C@](C)(CCC[C@]2(C)C(=O)OC)[C@H]1CCc1ccoc1/C=C/C(=O)O (stereo partly specified) | 48% (active)
34 | COCCN1C[C@@]23CN(C(=O)NCc4ccccc4)C[C@@H](C[C@@H]2S1(=O)=O)O3 | 5.8% (inactive)
35 | Cc1cccc(S(=O)(=O)NCCc2cn(C)c3ncccc23)c1 | -5.33% (inactive)
36 | COc1ccc(OC)c(-n2c(CNC(=O)c3ccco3)nnc2SCC(=O)N2CCc3ccccc32)c1 | 0.00951% (inactive)
37 | CCc1cccc(NC(=O)C2CCN(c3ccncc3)CC2)c1 | 22% (inactive)
38 | CC(C)C(=O)N1c2ncnn2C(c2ccc(Cl)cc2)CC1c1ccccc1 (stereo unspecified) | -5.15% (inactive)
39 | Cc1cccc(NC(=O)c2ccc(N3CCC(C)CC3)c([N+](=O)[O-])c2)c1C | -2.68% (inactive)
40 | CCc1cc(=O)oc2cc(C)cc(OCC(=O)N3CCC4(O)CCCCC4C3)c12 (stereo unspecified) | -0.0724% (inactive)
41 | N#Cc1ccc(C(=O)N2CCC(c3nc(-c4ccccc4)no3)CC2)cc1 | 3.9% (inactive)
42 | COc1cccc(C2C(C(=O)Nc3ccccc3C)=C(C)Nc3ncnn32)c1OCc1ccccc1 (stereo unspecified) | 2.46% (inactive)
43 | CC(C)Cc1cc(-c2nn3c(-c4ccccc4Cl)nnc3s2)n[nH]1 | 30.4% (active)
44 | COc1ccc(NC(=O)c2cc(=O)[nH]c3ccccc23)cc1S(=O)(=O)N1CCOCC1 | -0.445% (inactive)
45 | Cc1cccc(-c2nnc(-c3cccc(S(=O)(=O)N4CCCC4)c3)o2)c1 | 4.29% (inactive)
46 | CN1CCN(S(=O)(=O)c2cccc(C(=O)Nc3cccc(S(N)(=O)=O)c3)c2)CC1 | 0.55% (inactive)

Row | Structure (SMILES) | inhibition
47 | Cc1[nH]c(C(=O)N2CCCC(C(=O)NCc3cccnc3)C2)c(C)c1C (stereo unspecified) | -6.57% (inactive)
48 | O=C(c1ccccc1)N1CCC2(CC1)OCCCO2 | 4.41% (inactive)
49 | Clc1ccc(C2NC3=NCN(Cc4ccco4)CN3c3nc4ccccc4n32)cc1 (stereo unspecified) | 32.7% (active)
50 | c1coc(CNc2nc(Nc3cccc4ccccc34)nc3ccccc23)c1 | 43.7% (active)
51 | O=C(NCc1cccnc1)C1CCN(c2cnc(N3CCCCCC3)nc2)CC1 | 60.9% (active)
52 | CNc1cccc(C2CN(C(=O)c3cnn4cccnc34)CCO2)n1 (stereo unspecified) | -3.02% (inactive)
53 | C=C(CCC(C(=O)O)[C@H]1[C@H](O)C[C@@]2(C)C3=C(CC[C@]12C)[C@@]1(C)CC[C@H](OC(C)=O)C(C)(C)[C@@H]1CC3)C(C)C (stereo partly specified) | 3.27% (inactive)
54 | COc1ccccc1C(=O)Nc1cccc(Oc2ccccc2)c1 | 19.6% (inactive)
55 | CCOc1cccc(C(=O)N2CCC(c3nc4ccccc4o3)CC2)c1 | -7.65% (inactive)
56 | O=C(NCc1noc(-c2ccccc2)n1)C1CCCC1 | -13.9% (inactive)
57 | O=C(NCC(c1cccnc1)N1CCc2ccccc2C1)c1cccc(F)c1 (stereo unspecified) | -8.37% (inactive)
58 | O=C(CC1CCCC1)N1CCCC(n2c(=O)[nH]c3cncnc32)C1 (stereo unspecified) | -14.3% (inactive)
59 | CC1CCN(S(=O)(=O)N2CCCC(C(=O)Nc3ccccc3Cl)C2)CC1 (stereo unspecified) | -2.94% (inactive)
60 | Cc1ccc(NC(=O)NCc2nnnn2-c2ccccc2)cc1C | 5.32% (inactive)
61 | O=C(Nc1ccc2c(c1)OCO2)c1sc2cc(Cl)ccc2c1Cl | -10.3% (inactive)
62 | O=C(c1cccc(Nc2ncccn2)c1)N1CCOCC2(C1)CN(c1ccccc1)C(=O)O2 (stereo unspecified) | -1.6% (inactive)
63 | CC1=C(C(=O)Nc2ccc(C)cc2C)C(c2cccs2)n2c(nc3ccccc32)N1 (stereo unspecified) | 6.45% (inactive)
64 | COc1ccccc1Nc1ncnc2oc(C)c(C)c12 | -18.5% (inactive)
65 | CCC(C)[C@H](NS(=O)(=O)c1ccc(C)cc1)C(=O)N1CCC(C(=O)N[C@H](Cc2c[nH]c3ccccc23)C(=O)O)CC1 (stereo partly specified) | -2.54% (inactive)
66 | COc1ccc(S(=O)(=O)c2cnc3cc(OC)c(OC)cc3c2N2CCOCC2)cc1 | 3.3% (inactive)
67 | O=C1COc2ccccc2N1Cc1noc(-c2ccccc2)n1 | 72.3% (active)
68 | O[C@@H]1C[C@H]2CN(Cc3ccc(F)cc3)[C@H](Cc3ccccc3)CN2C1 | 2.96% (inactive)
69 | COC(=O)c1ccc(C2c3[nH]c4ccccc4c3C[C@H]3C(=O)N(CC4CCCO4)CC(=O)N23)cc1 (stereo partly specified) | -2.7% (inactive)

Row | Structure (SMILES) | inhibition
70 | Cc1ccc(NC(=O)Cc2sc(Nc3ccc(C)cc3)nc2O)cc1 | 75.6% (active)
71 | O=C(c1ccccn1)N1CCn2nc(-c3ccc4ccccc4c3)cc2C1 | 1.7% (inactive)
72 | COC(=O)c1ccc(C2Oc3ccccc3CN2c2ccccc2Cl)cc1 (stereo unspecified) | 34.3% (active)
73 | CCOc1ccc2nc3sc(C(=O)N4CCCC4)c(N)c3cc2c1 | -2.52% (inactive)
74 | COc1ccc(CNC(=O)[C@H](CCSC)NC(=O)[C@@H]2Cc3c([nH]c4ccccc34)C3c4ccccc4C(=O)N32)cc1 (stereo partly specified) | -15% (inactive)
75 | CCN(CC)c1ccc(NC(=O)Nc2ccc(OCc3ccccc3)cc2)cc1 | -7.22% (inactive)
76 | Cc1cc(N)nc2c1c(C)nn2-c1ncc(C(F)(F)F)cc1Cl | -20.8% (inactive)
77 | Cc1ccc(C(=O)Nc2nccnc2C(=O)NCc2ccc3c(c2)OCO3)cc1 | -7.28% (inactive)
78 | Cc1ccc(C(=O)Nc2nc3c(s2)CCC3C(=O)NCc2ccncc2)cc1 (stereo unspecified) | 37.1% (active)
79 | Cc1cc(-c2ncc(C)[nH]2)nc(C2CCCCN2C(=O)c2ccccc2)n1 (stereo unspecified) | 5.54% (inactive)
80 | COc1cc(Cn2cnc3c([nH]c4ccc(Br)cc43)c2=O)cc(OC)c1 | 43.8% (active)
81 | CSc1ccccc1NC(=O)c1ccc(N2CCCC2)nn1 | 3.05% (inactive)
82 | CCN1CCC2(CC1)OC(=O)C(C)=C2C(=O)NCc1ccccc1OC | -9.74% (inactive)
83 | N#CC1=C(N)Oc2nc[nH]c(=O)c2C1c1cccc(F)c1 (stereo unspecified) | -2.3% (inactive)
84 | CC(C)(C)c1ccc(C(=O)Nc2cccc(-c3nc4ncccc4o3)c2)cc1 | 2.33% (inactive)
85 | COc1ccc(/C=C/C(=O)Nc2ccc3c(c2)OCCO3)cc1Br | 76.8% (active)
86 | Cn1cc(CCNC(=O)c2cc3ccccc3[nH]2)c2cccnc21 | 63.9% (active)
87 | Cc1cc(C)n2nc(C(=O)N(C)C(c3ccccc3)c3ccccc3)nc2n1 | 5.86% (inactive)
88 | O=C(CCc1csc(NC(=O)c2ccc(=O)[nH]c2)n1)NCCc1c[nH]c2ccccc12 | -13.5% (inactive)
89 | N#Cc1ccc(C(=O)N2CCN(c3cc(-c4ccccc4)[nH]n3)CC2)cc1 | -11% (inactive)
90 | CCCOc1ccc(NC(=O)c2ccc(Br)cc2)c2cccnc12 | -10.2% (inactive)
91 | CC1(C)CC(=O)C2=C(C1)Nc1ccccc1NC2c1ccccc1O (stereo unspecified) | 4.62% (inactive)
